# Test results reported in PubChem BioAssay.
# Unmarked numbers belong to inactive results. Active and inactive are the calls of the source. Rule as the data show it: active = fold change permeability below about 0.7 or above about 1.3; inactive = in between.
# Assay: compounds altering in vitro BBB leakiness – cell-based, FITC-avidin fluorescence, HTS, primary screen (AID 1963498); also: test concentration not given here
# Settings: brain endothelial barrier, actives lie on both sides
row,SMILES,fold change permeability
1,CC1=C(C(=O)Nc2ccc3[nH]ncc3c2)C(c2ccc(F)cc2)NC(=O)N1 (centres undefined),1.2
2,NCCOc1cc(C(=O)Nc2cc(OCCN)c3ccccc3n2)nc(C(=O)Nc2cc(OCCN)c3ccccc3n2)c1,0.9
3,O=C(O)/C=C/c1ccc(O)c(O)c1,0.8
4,Nc1nc2[nH]c(=O)cnc2c(=O)[nH]1,1.4 (active)
5,CC/C(=N\NC(=O)c1ccnc(NCCCN2CCOCC2)c1)c1ccc(Cl)cc1O,0.8
6,CCCCCC(O)CCCC(=O)O (centres undefined),1
7,CSC(N)=NCCC[C@H](N)C(=O)O,0.7 (active)
8,O=C(CCNNC(=O)c1ccncc1)NCc1ccccc1,0.8
9,O=C1NCN(c2ccccc2)C12CCN(CCCC(c1ccc(F)cc1)c1ccc(F)cc1)CC2,1.2
10,Cc1[nH]c(=O)c(C#N)cc1-c1ccc2nccn2c1,0.8
11,N[C@@H](CCCC(=O)O)C(=O)O,1.1
12,Cc1nc2c(OCc3ccccc3)cccn2c1CC#N,0.9
13,CN(C)[C@@H]1C(=O)C(C(N)=O)=C(O)[C@@]2(O)C(=O)C3=C(O)c4c(O)ccc(Cl)c4[C@@H](O)[C@H]3C[C@@H]12,1
14,CC1(C)OC(=O)C(c2cccc(F)c2)=C1c1ccc(S(C)(=O)=O)cc1,0.9
15,C=CCc1ccccc1OCC(O)CNC(C)C (centres undefined),1.2
16,Cn1c(=O)[nH]c2ncn(C)c2c1=O,1.1
17,O=C1Nc2ccc(Cl)cc2[C@@](C#CC2CC2)(C(F)(F)F)O1,1.2
18,O=c1cc2c(=O)oc3cc(O)c(O)oc3c2c(O)c1O,1.9 (active)
19,CCCn1c(=O)c2[nH]c(C3CCCC3)nc2n(CCC)c1=O,1.5 (active)
20,CN[C@H](CC(=O)O)C(=O)O,0.8

row,SMILES,fold change permeability
1,Nc1c(S(=O)(=O)O)cc(Nc2ccc(Nc3nc(Cl)nc(Nc4cccc(S(=O)(=O)O)c4)n3)c(S(=O)(=O)O)c2)c2c1C(=O)c1ccccc1C2=O,0.7 (active)
2,OCCN1CCN(CCCN2c3ccccc3Sc3ccc(Cl)cc32)CC1,1.2
3,COc1ccccc1N1CCN(CCN(C(=O)C2CCCCC2)c2ccccn2)CC1,2 (active)
4,C#CC(N)CCC(=O)O (centres undefined),1.1
5,N[C@@H](Cc1cnc[nH]1)C(=O)O,0.9
6,CCCCNc1cc(C(=O)O)cc(S(N)(=O)=O)c1Oc1ccccc1,1
7,c1ccc(C2CN3CCSC3=N2)cc1 (centres undefined),1
8,CN(C)CC[C@@H](c1ccc(Cl)cc1)c1ccccn1,1.1
9,COc1cccc(OC)c1OCCNCC1COc2ccccc2O1 (centres undefined),1.3 (active)
10,CCCCCCCCCC(=O)N[C@H](CN1CCOCC1)[C@H](O)c1ccccc1,0.9
11,CC(C)(N)C(=O)N[C@H](COCc1ccccc1)C(=O)N1CCC2(CC1)CN(S(C)(=O)=O)c1ccccc12,1.8 (active)
12,NC(N)=NCCC[C@H](N)C(=O)O,1.1
13,CC(=O)N[C@@H](Cc1c[nH]c2ccccc12)C(=O)OCc1cc(C(F)(F)F)cc(C(F)(F)F)c1,0.9
14,Cc1c(OCC(F)(F)F)ccnc1CS(=O)c1nc2ccccc2[nH]1 (centres undefined),1.6 (active)
15,NS(=O)(=O)c1cc2c(cc1Cl)NC=NS2(=O)=O,0.9
16,COCc1nc2c([nH]1)c(=O)n(C)c(=O)n2CC(C)C,0.8
17,CCCNC(=O)NS(=O)(=O)c1ccc(Cl)cc1,0.9
18,CC(=O)O[C@H]1Cc2ccccc2N(C(N)=O)c2ccccc21,1.8 (active)
19,CCCn1c(=O)c2[nH]c(-c3ccc(S(=O)(=O)O)cc3)nc2n(CCC)c1=O,1.1
